# Only some compounds are listed: those with a hit (about 1.2% of all), similar ones and a draw of the others.
# LAP4 TOR yeast – alters LAP4-GFP fluorescence in TOR pathway yeast screen | S. cerevisiae LAP4-GFP multiplex, flow cytometry GFP, 3 h; median GFP as percent of DMSO wells | 320,000 tested, 0.34% active | GFP response vs DMSO, % at 10 µM | AID 2023;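 active means GFP response vs DMSO above a set limit, about the screen mean plus 3 SD, cut at about 150% in these data; inconclusive means under 70 cell events counted for the yeast strain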
# MEP2 TOR yeast – alters MEP2-GFP fluorescence in TOR pathway yeast screen | 330,000 tested, 0.51% active | GFP response vs DMSO, % at 10 µM | AID 2016 | S. cerevisiae MEP2-GFP strain, flow cytometry GFP, 3 h; 100% = DMSO control level;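 active means GFP response versus DMSO above a set limit, roughly screen mean plus 3 SD, cut at about 180% in these data; inconclusive means fewer than 70 cells counted for a yeast strain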;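 further: median GFP fluorescence of the barcode-gated MEP2-GFP cells per well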
# Pemphigus Ab inh – blocks pemphigus antibody binding to human desmoglein-3. P32926. DSG3-coupled beads, scFv-anti-DSG3-GFP binding, flow cytometry; active compounds read low. binding (percent of control), % at 10 µM. 310,000 tested, 0.48% active;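 active means binding more than 3 SD below its plate's average and above zero; inconclusive means below that plate limit but binding exactly zero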;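 further: hits lower antibody fragment binding to DSG3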
# Target sequence (P32926 whole entry, looked up, the tested form may be a part): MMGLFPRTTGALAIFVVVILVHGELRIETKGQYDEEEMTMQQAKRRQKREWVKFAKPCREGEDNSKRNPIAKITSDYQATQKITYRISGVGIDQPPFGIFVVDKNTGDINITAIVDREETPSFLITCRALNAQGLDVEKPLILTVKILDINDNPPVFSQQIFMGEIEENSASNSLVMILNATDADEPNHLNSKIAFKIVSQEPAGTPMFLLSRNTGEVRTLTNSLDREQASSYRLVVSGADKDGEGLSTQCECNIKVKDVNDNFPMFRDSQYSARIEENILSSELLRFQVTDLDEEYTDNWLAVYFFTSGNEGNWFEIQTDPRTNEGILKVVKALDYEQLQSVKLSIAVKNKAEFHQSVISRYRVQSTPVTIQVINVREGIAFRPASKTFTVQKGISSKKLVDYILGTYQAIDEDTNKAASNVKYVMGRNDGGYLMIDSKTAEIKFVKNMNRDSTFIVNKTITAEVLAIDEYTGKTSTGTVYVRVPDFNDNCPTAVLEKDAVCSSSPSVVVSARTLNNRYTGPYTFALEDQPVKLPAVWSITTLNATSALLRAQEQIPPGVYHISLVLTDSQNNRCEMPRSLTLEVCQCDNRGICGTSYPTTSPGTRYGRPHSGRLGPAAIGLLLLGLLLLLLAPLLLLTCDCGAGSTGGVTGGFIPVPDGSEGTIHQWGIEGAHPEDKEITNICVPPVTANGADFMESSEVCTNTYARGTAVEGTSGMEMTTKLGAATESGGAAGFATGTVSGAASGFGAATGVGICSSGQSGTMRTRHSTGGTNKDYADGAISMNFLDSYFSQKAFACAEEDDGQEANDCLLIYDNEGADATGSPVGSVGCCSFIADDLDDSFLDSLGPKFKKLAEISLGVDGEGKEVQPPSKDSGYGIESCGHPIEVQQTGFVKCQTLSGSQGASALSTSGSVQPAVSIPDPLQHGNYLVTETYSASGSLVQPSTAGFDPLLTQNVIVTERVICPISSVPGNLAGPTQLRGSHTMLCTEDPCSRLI
# AGP1-GFP MLPCN – modulators of TOR pathway AGP1-GFP in S. cerevisiae | S. cerevisiae AGP1-GFP multiplex flow cytometry, 3 h; GFP as percent of DMSO wells | GFP response vs DMSO, % at 10 µM | 320,000 tested, 0.02% active;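 active means GFP response relative to DMSO above a set limit, near screen average plus 3 SD, cut at about 150% in these data; inconclusive means fewer than 70 cells counted for the yeast strain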;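 further: median GFP channel fluorescence of the gated AGP1 strain per well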
# RPL19A TOR yeast – modulators of TOR pathway RPL19A-GFP in S. cerevisiae; AID 2025; 330,000 tested, 0.3% active; S. cerevisiae RPL19A-GFP strain, flow cytometry, 3 h; active compounds read low; percent response vs DMSO, % at 10 µM;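 active means percent response vs DMSO below 50%; inconclusive means fewer than 70 events counted for the yeast strain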;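 further: median channel GFP fluorescence of the barcoded RPL19A-GFP strain; ratio of sample median GFP to plate DMSO average so 100% = DMSO; lower means less RPL19A-GFP as with rapamycin TOR inhibition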
# CIT2-GFP yeast – alters CIT2-GFP fluorescence in TOR pathway yeast screen. S. cerevisiae CIT2-GFP strain, flow cytometry, 3 h; 100 means same as DMSO wells. GFP response vs DMSO, % at 10 µM. 320,000 tested, 0.065% active;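 active means GFP response relative to DMSO above a set limit, near the screen mean plus 3 SD, cut at about 150% in these data; inconclusive means Fewer than 70 cells measured for a yeast strain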;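 further: ratio of well median GFP fluorescence to mean of DMSO wells on the plate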
# An asterisk follows results filed as active; ? = inconclusive; nt = no result given; [ ] = remark or other dose.
SMILES,LAP4 TOR yeast,MEP2 TOR yeast,Pemphigus Ab inh,AGP1-GFP MLPCN,RPL19A TOR yeast,CIT2-GFP yeast
COc1ccccc1/C=C/C(=O)OC(C)CN1CCCCC1 (configuration not stated),79,105,89*,95,100,107
Oc1ccc(-c2csc(-c3ccccc3)n2)cc1O,206*,97,123,88,90,101
Cc1ccc(NC(=O)c2ccc(S(=O)(=O)NCc3ccco3)cc2)cc1,87,99,-4.6*,92,100,90
NC(=O)CC(NC(=O)Cc1ccc(Br)cc1)c1ccc(NC2CCCC2)c([N+](=O)[O-])c1 (configuration not stated),106,102,1.8*,86,101,86
Cc1nc2ccccn2c1C(=O)NNS(=O)(=O)c1ccc(C(C)(C)C)cc1,97,108,93,103,100,99
CSc1cccc(NC(=S)Nc2ccc(F)cc2)c1,nt,576*[may fluoresce violet],nt,nt,56,nt
COc1cc(NC(=O)CCl)ccc(=O)c1,nt,nt,103,nt,nt,nt
Cn1cnnc1SCc1ccc(C(=O)n2ncc(C#N)c2N)cc1,106,303*[may fluoresce violet],100,?,23*[may fluoresce violet],nt
O=C(NCCc1ccccc1)C(c1ccccc1)N(C(=O)c1csnn1)C1CC1 (configuration not stated),110,110,100,108,102,103
Cc1cn(CC(=O)NCCc2c[nH]c3ccccc23)c(=O)[nH]c1=O,nt,nt,97,nt,nt,nt
COc1ccc(OCc2nc3ccc(S(=O)(=O)Nc4ccccc4Cl)cc3[nH]2)cc1,72,181*[may fluoresce violet],102,?,27*[may fluoresce violet],?
O=C(Nc1cc(S(=O)(=O)N2CCOCC2)ccc1Cl)c1cc([N+](=O)[O-])ccc1Cl,102,104,117,101,96,99
CCOP(=O)(OCC)C(NC(=O)Nc1ccc(Cl)cc1)C(=O)N(CC)CC (configuration not stated),85,110,101,97,104,101
COCc1cc(C)n(CC(=O)Nc2ccccc2OC)c(=O)c1C#N,88,571*[may fluoresce violet],nt,?,48*[may fluoresce violet],?
Cc1cc(-c2cc(C(=O)NC3CCCC3)on2)nc(NCC2CC2)n1,125,93,101,82,97,98
O=C(N/N=C/c1c(F)cccc1Cl)c1cc(C2CC2)[nH]n1,104,96,?,101,98,95
COCCN1C(=O)c2ccccc2C(C(=O)NCCN(C)C)C1c1ccc(F)cc1 (configuration not stated),85,464*[may fluoresce violet],nt,42,52,?
OC(COc1ccccc1CNCc1cccnc1)CN1CCc2ccccc2C1 (configuration not stated),89,588*[may fluoresce violet],112,18,53,?
CCOC(=O)c1sc(NC(=O)/C=C/c2ccccc2)nc1C,100,108,86,96,106,98
Cc1cc(C)nc(N/N=C/c2sccc2C)n1,100,101,103,101,100,108
Cc1ccc(C(=O)OCC(=O)Nc2ccc3c(c2)OCO3)o1,105,491*[may fluoresce violet],107,21,65,?
COc1cccc(CN(C)C(=O)C23CC4CC(CC(C4)C2)C3)c1,108,91,101,96,97,95
COc1ccc(-c2cc(C(F)(F)F)nc(N3CCOCC3)n2)cc1OC,186*,213*,98,99,81,99
CSc1ccc(C=NNc2ccc(S(=O)(=O)Nc3ccccc3C(=O)O)cc2[N+](=O)[O-])cc1,102,103,72*,98,96,95
COc1ccccc1/C=C/C(=O)OCCN1CCOCC1,98,103,99,98,102,98
COc1cc(NC(=O)c2ccccc2)ccc1NC(=O)c1cc2ccccc2o1,133,207*,119,95,107,145

# Source: PubChem BioAssay (NMMLSC)
